{
  "source": "PubChem BioAssay (NCI)",
  "note": "The panel holds about 79,000 compounds, 15% with a hit somewhere; the sample as a whole holds those more often. The source made the active and inactive calls. Cut-off read from the data, not from the text of the source: active = growth inhibition above about 70%; inactive = the rest.",
  "data": [
    {"assay": "NCI Yeast Anticancer Drug Screen. Data for the mlh1 rad18 strain (AID 175)", "details": "S. cerevisiae mlh1 rad18 strain growth inhibition; at 50.0 µM (retest, dose inferred, filed as 5.0); active compounds read high", "procedure,_shortened": "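Read-out is yeast growth inhibition, calculated against vehicle-only controls. The compound was applied to a strain engineered with DNA damage repair alterations.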", "values": [
      {"smiles": "c1ccc(NC2=NCCN2)nc1", "growth inhibition": "98% (active)"},
      {"smiles": "C[CH2][Sn]([CH2]C)([CH2]C)[O]C(=O)CO", "growth inhibition": "98% (active)"},
      {"smiles": "CC12CCC(O)CC1CCC1C2CCC2(C)C1CC1CC(=O)OC12", "note": "(stereo not drawn)", "growth inhibition": "98% (active)"},
      {"smiles": "Nc1ccc(N=Nc2ccccc2)cc1", "growth inhibition": "78% (active)"},
      {"smiles": "C[n+]1c(/C=C/c2ccc(O)c3ncccc23)[se]c2ccccc21", "growth inhibition": "90% (active)"},
      {"smiles": "COC(=O)C1=C(C)N2CCSC2(C)C(C(=O)OC)C1c1cccc(Cl)c1", "note": "(stereo not drawn)", "growth inhibition": "90% (active)"},
      {"smiles": "O=[N+]([O-])/C=C/c1ccccc1", "growth inhibition": "100% (active)"},
      {"smiles": "CC12CCC(O)CC1CCC1C2CCC2(C)C(C(=O)CC(O)C(F)(F)F)CCC12", "note": "(stereo not drawn)", "growth inhibition": "63% (inactive)"},
      {"smiles": "CC(C)NCC(O)c1ccc(O)c(O)c1.[Pt].c1ccc([PH+](c2ccccc2)c2ccccc2)cc1.c1ccc([PH+](c2ccccc2)c2ccccc2)cc1", "growth inhibition": "99% (active)"},
      {"smiles": "CCOC(=O)/C(=C\\c1ccc(C(=O)OC)cc1)[Se]c1ccccc1", "growth inhibition": "64% (inactive)"},
      {"smiles": "CC/C(=C/c1ccc2c(c1)OCO2)[N+](=O)[O-]", "growth inhibition": "99% (active)"},
      {"smiles": "CCOC(=O)C1=C(C)NC(=O)NC1c1ccc(N(CCCl)CCCl)cc1Cl", "note": "(stereo not drawn)", "growth inhibition": "88% (active)"},
      {"smiles": "S=C(S)N1CCOCC1", "growth inhibition": "88% (active)"},
      {"smiles": "CCOC(=O)c1ccccc1N", "growth inhibition": "4% (inactive)"},
      {"smiles": "C[n+]1c(/C=C/c2ccc(O)c(O)c2)[se]c2ccccc21", "growth inhibition": "80% (active)"},
      {"smiles": "CS(=O)(=O)[O-].CS(=O)(=O)[O-].NC1CCCCC1N.[Pt+4]", "note": "(stereo not drawn)", "growth inhibition": "98% (active)"},
      {"smiles": "COc1ccc2c(c1O)-c1cccc3c1[C@@H](C2)N(CCCl)CC3", "growth inhibition": "98% (active)"},
      {"smiles": "COC(=O)CC1(C(=O)O)CC2(Cl)C(Cl)=C(Cl)C1(Cl)C2(Cl)Cl", "note": "(stereo not drawn)", "growth inhibition": "57% (inactive)"}
    ]}
  ]
}
